According to PubChem BioAssay (NCATS):
Inconclusive results are not listed. Where a call stands in place of a potency, no number is given. Calls of active or inactive are those of the source. The call rests on the fitted dose curve; in most records, active means well fitted curve in the direction sought with a large enough effect; inconclusive means small, poorly fitted or top-dose-only effect, or another doubt; inactive means no such curve, though single readings can be large or run the other way.

assay: Cytotoxicity counterscreen for NFkB agonists and antagonists (AID 624476); conditions: NFkB reporter cell line viability counterscreen; series mostly up to 46.1 µM;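 further: cells exposed to compound for 48 hours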
Potency means the concentration at half of the fitted maximal effect.

Row | SMILES | Potency
1 | CCOC(=O)C1=C[C@@]2(CC)CCCN3CCc4c(n1c1ccccc41)[C@H]32 | inactive
2 | CN[C@@H](C)C(=O)N[C@H]1CCCC[C@H]2CC[C@@H](C(=O)N[C@@H](c3ccccc3)c3cn(CCCCc4ccc(CCCCn5cc([C@@H](NC(=O)[C@@H]6CC[C@@H]7CCCC[C@H](NC(=O)[C@H](C)NC)C(=O)N76)c6ccccc6)nn5)cc4)nn3)N2C1=O | inactive
3 | Nc1nccc(-c2ccc3noc(-c4ccc(Cl)cc4)c3c2)n1 | inactive
4 | CN([C@@H](Cc1ccc(OS(=O)(=O)c2cccc3cnccc23)cc1)C(=O)N1CCN(c2ccccc2)CC1)S(=O)(=O)c1cccc2cnccc12 | inactive
5 | COc1ccccc1[C@H](c1cccc2ccccc12)[C@@](C)(C#N)C(=O)N1CCC(c2cccc(C(F)(F)F)c2)CC1 | inactive
6 | Cc1cnc(Nc2ccc(OCCN3CCCC3)cc2)nc1Nc1cccc(S(=O)(=O)NC(C)(C)C)c1 | inactive
7 | Cc1cc(Nc2nc(N[C@@H](C)c3ncc(F)cn3)ncc2Cl)n[nH]1 | inactive
8 | CCN(CCCO)CCCOc1ccc2c(Nc3cc(CC(=O)Nc4cccc(F)c4)[nH]n3)ncnc2c1 | inactive
9 | COc1ccc(CC2=NN3C([C@@H](CCc4ccccc4)[C@@H](C)O)=NC(C)C3C(=O)N2)cc1OC (some centres not stated) | inactive
10 | CC[C@@H](C)[C@H](NC(=O)[C@H](CC1CCCCC1)NC(=O)c1ccno1)C(=O)N1CCC2(CCc3ccccc32)CC1 | inactive
11 | CC1(C)SCCN(S(=O)(=O)c2ccc(OCC#CCO)cc2)[C@@H]1C(=O)NO | inactive
12 | CCN(c1ccccc1)c1cc(NC)[n+](C)c(C)n1 | inactive
13 | C[C@H](NC(=O)Cc1cc(F)cc(F)c1)C(=O)N[C@@H]1C(=O)N(C)c2ccccc2-c2ccccc21 | inactive
14 | CCc1cc(Nc2nccc(-c3c(-c4ccc(OC)c(C(=O)Nc5c(F)cccc5F)c4)nc4ccccn34)n2)c(OC)cc1N1CCC(N2CCN(S(C)(=O)=O)CC2)CC1 | inactive
15 | CS(=O)(=O)c1ccc(C(=O)Nc2ccc(Cl)c(-c3ccccn3)c2)c(Cl)c1 | inactive
16 | Cc1csc(NC(=O)c2sc3nc4c(c(C(F)(F)F)c3c2N)CCC4)n1 | inactive
17 | CNC(=O)c1ccccc1Sc1ccc2c(/C=C/c3ccccn3)n[nH]c2c1 | inactive
18 | O=C(C=Cc1ccc(/C=C/C(=O)Nc2ccc(C3=NCCN3)cc2)cc1)Nc1ccc(C2=NCCN2)cc1 | inactive
19 | COc1ccc(-c2ccc3c(N4CCOCC4)nc(N4C[C@@H](C)O[C@@H](C)C4)nc3n2)cc1CO | inactive

Row | SMILES | Potency
20 | O=C1CCCC2=C1C(c1[nH]ncc1Cl)N=C(Nc1nc3ccccc3o1)N2 (configuration not stated) | inactive
21 | Cc1ccc2c(c1)C(=O)[C@@]1(O)CCN(c3ccccc3)C1=N2 | inactive
22 | C[C@@H]1C[C@H]2[C@@H]3CCC4=CC(=O)C=C[C@]4(C)C3(F)[C@@H](O)C[C@]2(C)[C@@]1(O)C(=O)CO (some centres not stated) | inactive
23 | COc1cc2c(cc1OC)CN(CCc1ccc(NC(=O)c3cccc4c(=O)c5cccc(OC)c5[nH]c34)cc1)CC2 | inactive
24 | O=c1[nH]c(-c2ccc(C(F)(F)F)cc2)nc2c1CSCC2 | inactive
25 | CCn1c(-c2nonc2N)nc2cnc(Oc3cccc(NC(=O)c4ccc(OCCN5CCOCC5)cc4)c3)cc21 | inactive
26 | O=C1[C@H](Cc2ccc(O)cc2)N2C(=O)CCN(C(=O)NCc3ccccc3)[C@H]2CN1Cc1cccc2ccccc12 | inactive
27 | NC(=O)c1ccc(I)c([N+](=O)[O-])c1 | inactive
28 | C[C@@H]1CN(Cc2ccc(F)cc2)[C@@H](C)CN1C(=O)c1cc2c(C(=O)C(=O)N(C)C)cn(C)c2cc1Cl | inactive
29 | Cc1cc(-c2nnc3n2CCCCC3)c(C)n1-c1ccc(F)cc1 | inactive
30 | O=C(O)CCc1ccc(NCc2cccc(Oc3ccccc3)c2)cc1 | inactive
31 | CC(C)OC(=O)C1=CN(C(=O)c2ccc(F)c(F)c2)CC(C)(C)c2c1[nH]c1ccccc21 | inactive
32 | CCOc1cc(C(=O)Nc2ccc(Cl)c(-c3nc4ccccc4[nH]3)c2)cc(OCC)c1OCC | inactive
33 | Cn1cc(-c2ccc3nnc(C(F)(F)c4ccc5ncccc5c4)n3n2)cn1 | inactive
34 | O=C(O)[C@@H](c1ccc(OCc2ccc3ccccc3n2)cc1)C1CCCC1 | inactive
35 | CCCS(=O)(=O)Nc1ccc(F)c(C(=O)c2c[nH]c3ncc(Cl)cc23)c1F | inactive
36 | CCCS(=O)(=O)Nc1ccc(F)c(C(=O)c2c[nH]c3ncc(-c4ccc(Cl)cc4)cc23)c1F | 20.9 µM (active)
37 | OCCn1cc(-c2cnc3nnn(Cc4ccc5ncccc5c4)c3n2)cn1 | inactive
